PubChem BioAssay AID1038 (National Center for Advancing Translational Sciences (NCATS), 2008)
Inconclusive results are not listed. Active and inactive are the calls of the source. The call rests on the fitted dose curve.

experiment: Normal 1 Cell Viability Secondary Assay for qHTS Assay for Epigenetic Modulators; conditions: Normal 1 bronchial epithelial viability, MTS, 4 d
Description: NIH Molecular Libraries Screening Centers Network [MLSCN] NIH Chemical Genomics Center [NCGC] MLSCN Grant: 1 X01 MH079860-01 Assay Provider: Elisabeth D. Martinez, University of Texas SW Medical Center NCGC Assay Overview: This secondary assay characterizes selected actives identified in the qHTS of the Locus Derepression (LDR) assay (PubChem AID 597). The LDR assay detects the derepression of a GFP reporter that is stably integrated in a region of the genome of murine c127i mammary cells that is presumably silenced. Compounds that cause derepression of the locus to express GFP are identified by enumerating GFP positive cells using a laser-scanning microplate cytometer. Selected LDR actives were assayed for killing of Normal 1, a patient-derived normal bronchial epithelial line matched to NSCLC 1, a nonsmall cell lung carcinoma line from the same patient. The Normal 1 line assays the cytoxicity of test compounds on normal lung cells. Normal 1 cell viability was measured using Cell Titer 96 AQueous One (Promega), an assay which detects the ability of metabolically active cells to reduce a tetrazolium salt substrate (MTS), into a soluble formazan product that can be measured by colorimetry.
NCGC Assay Protocol Summary Normal 1 cells were plated in 96-well flat bottom tissue culture dishes (Corning) and grown overnight at 37 C and 5% CO2, then treated with compounds, incubated 4 days, and assayed for viability using the Cell Titer 96 AQueous One kit (Promega) according to the manufacturer's protocol. Absorbance at 490 nm and 650 nm (reference) was measured by a Spectra Max (Molecular Devices). Data were normalized to the untreated control (100% viability). Each cell line was tested in one or two independent assays, each containing 4 or 8 replicates. For further details, see R.L. Johnson, W. Huang, A. Jadhav, C.P. Austin, J. Inglese, E.D. Martinez, A Quantitative High-Throughput Screen Identifies Potential Epigenetic Modulators of Gene Expression, Analytical Biochemistry (2007), doi: 10.1016/j.ab.2007.12.028

SMILES	Potency	outcome
O=Nc1ccc(O)c2ncccc12	3000 nM (active)	
CC(C)C(=O)NC(c1ccco1)c1ccc2cccnc2c1O (configuration not stated)	9000 nM (active)	
CC(/C=C/C(=O)NO)=C\[C@@H](C)C(=O)c1ccc(N(C)C)cc1	200 nM (active)	
CC(C)C(=O)NC(c1ccc(N(C)C)cc1)c1ccc2cccnc2c1O (configuration not stated)	6000 nM (active)	
CC(C)C(=O)NC(c1ccco1)c1cc([N+](=O)[O-])c2cccnc2c1O (configuration not stated)	800 nM (active)	
CN1C(=S)SC(c2ccccc2)N(C)C1c1ccccc1 (configuration not stated)		inactive
O=C(CSc1cccc2cccnc12)NCc1ccccc1		inactive
